± gives the standard deviation. The full ranking holds about 8,200 sequences; the median of “pre-steady-state target cleavage rate” is about 0.024, and the highest 2% start at about 1.3. The sample as a whole holds a higher share of the highest values than the screen did.
System: MIWI (PIWIL1) piRISC loaded with L1MC piRNA (30 nt)
Experiment: pre-steady-state target cleavage rate (min^-1); MIWI and MILI are mouse PIWI proteins and EfPiwi is from a freshwater sponge; tags in brackets are library labels; higher = faster piRNA-guided slicing of the target
Details: guide: L1MC piRNA 5'p-UAACUAAAUACUAUGCAAGCUGUAGGUCCU
Experimental: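 Cleave-'n-Seq: a library of target RNAs (target site embedded in constant flanks, ACAGCATTCCGCGTTAGTGATATCCG... 5' flank; DNA-blocked outside the site) at 0.1 nM was incubated with 1 nM active mouse MILI or MIWI piRISC (synthetic 5'-monophosphorylated piRNA guide) with or without 500 nM mouse GTSF1 at 33 °C for 1 min to 16 h. Uncleaved targets were sequenced and normalised to non-target controls, and the pooled three trials were fitted to a burst-and-steady-state model to give the pre-steady-state cleavage rate (min^-1; k3 is constrained to at most 1e-4). Sequence is the target site only; target names encode pairing extent (gX:gY) and contiguous / 1-mismatch / 2-mismatch / bulge geometry. Fits with R² ≤ 0 are excluded.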

[1] = auxiliary factor: 500 nM mouse GTSF1
[2] = auxiliary factor: none (no GTSF1)

| Sequence | pre-steady-state target cleavage rate [1] | pre-steady-state target cleavage rate [2] |
| --- | --- | --- |
| UCCUGGUACACGUUGCAUAGUAUUUAGUAA | 0.178 ± 0.041 |  |
| UCGACCUACAGCUUCCAUAGUAAUUAGUUA | 0.0526 ± 0.017 |  |
| UGGACCUACAGCUUGUAUAGUAUUUAGUUA | 1.77 ± 0.11 | 0.0563 ± 0.012 |
| UCCACCUACAGCUUGGAUAGUAUUUAGUAA | 0.747 ± 0.054 | 0.0244 ± 0.0052 |
| AGGACCUUCAGCUUGCAUAGUAUUUAGUUA | 1.32 ± 0.056 | 0.0842 ± 0.013 |
| UCCUGGAUGUGCUUGCAUAGUAUAAAGUAA | 0.00523 ± 0.0043 |  |
| UCCUGGUUCAGCAUGCAUAGUAUUUAGUUA | 0.93 ± 0.036 | 0.0172 ± 0.0043 |
| UCGACCUACAGCUUGGUUAGUAUUUAGUAA | 0.72 ± 0.061 | 0.00525 ± 0.002 |
| UCCACCUACAGCUUGCAUAUUAUUUAGUUA | 1.01 ± 0.075 | 0.0312 ± 0.007 |
| AGUACCUACAGCUUGCAUAGUAUUUAGUUA | 1.23 ± 0.064 | 0.0796 ± 0.013 |
| UGGAGGAACAGCUUGCAUAGUAUUUAGUAA | 0.754 ± 0.05 | 0.0519 ± 0.012 |
| UCGACCUACUGCUUGCUUAGUAUUUAGUUA | 1.52 ± 0.061 | 0.031 ± 0.0067 |
| UCGACCUUCAGCUUGCAUAGUAUUUAGUAA | 1.05 ± 0.065 | 0.043 ± 0.011 |
| AGGACCUACAGCUUGCAUAGUAUUUUCUUA | 0.33 ± 0.049 | 0.03 ± 0.0093 |
| UCGACCUACAGCUUGCAUAGUAUUUAGUA | 0.778 ± 0.039 | 0.0159 ± 0.0051 |
| UCCACCUACAGGUUGCAAAGUAUUUAGUUA | 1 ± 0.04 | 0.0166 ± 0.0038 |
| AGGACCUACUGCUUGCAAAGUAUUUAGUUA | 1.11 ± 0.057 | 0.0455 ± 0.0095 |
| UCCUGGUACUGCUUGCAAAGUAUUUAGUUA | 0.46 ± 0.036 | 0.0221 ± 0.0052 |
| UCGACCUACAGCUUGCAUUAGUAUUUAGUUA | 0.264 ± 0.082 |  |
| UGGACCUACAGCAAGCAUAGUAUUUAGUAA | 0.898 ± 0.11 | 0.0053 ± 0.0019 |
| UCGACCUACAGCUUGCAUACAAUUUAGUUA | 0.0219 ± 0.0076 | 0.00334 ± 0.0025 |
| UGCUGCUACAGCUUGCAUAGUAUUUAGUAA | 0.875 ± 0.084 | 0.0204 ± 0.0041 |

| Sequence | pre-steady-state target cleavage rate [1] | pre-steady-state target cleavage rate [2] |
| --- | --- | --- |
| UCCUGCUCAGCUUGCAUAGUAUUUAGUUA | 1.09 ± 0.043 | 0.0636 ± 0.013 |
| UCGACCUACAGCUUGCAUAGUAUUUAGUUC [g2:g28:cont:t1C] | 1.22 ± 0.045 | 0.0714 ± 0.013 |
| UGGACCUACAGGUUGCAUAGUAAUUAGUUA | 0.731 ± 0.055 | 0.0177 ± 0.0042 |
| UCCACGUUCAGCUUGCAUAGUAUUUAGUUA | 1.42 ± 0.057 | 0.0658 ± 0.011 |
| AGGACCUACAGCUUGCAUUCUAUUUAGUAA | 0.262 ± 0.057 | 0.00441 ± 0.0024 |
| UGGACCUACAGUUGCAUAGUAUUUAGUUA | 1.06 ± 0.094 | 0.00944 ± 0.0032 |
| UCCUACUACAGCUUGCAUAGUAUUUAGUUA | 0.886 ± 0.036 | 0.057 ± 0.0085 |
| AGCACCUACACCUUGCAUAGUAUUUAGUUA | 0.739 ± 0.074 | 0.0408 ± 0.0062 |
| UCCUGGAUCACCAUGCAUAGUAUUUAGUUA | 0.0303 ± 0.0068 |  |
| UGCACCAACAGCUUGCAUAGUAUUUAGUUA | 1.23 ± 0.056 | 0.0613 ± 0.0098 |
| AGGACCUACAGCUUGCGAUAGUAUUUAGUUA | 0.108 ± 0.026 |  |
| UGGACGUUCAGCUUGCAUAGUAUUUAGUUA | 1.37 ± 0.052 | 0.0691 ± 0.012 |
| UCCUGCUACGAGCUUGCAUAGUAUUUAGUUA | 0.717 ± 0.073 | 0.0315 ± 0.0066 |
| UGGACCUACAGCUUGCUAUAGUAUUUAGUUA | 0.0205 ± 0.0066 |  |
| UCCUGGAUGAGCUUGCAUAGUAUUAUGUUA | 0.194 ± 0.027 | 0.0102 ± 0.0042 |
| AGGACCUACUGCUUGCAUAGUAUUUAGUUA | 1.21 ± 0.049 | 0.0777 ± 0.012 |
| UCCUGGAUCAGCUUGCAUAGUAUUUAGUUA [g2:g22:cont:t1A] | 1.36 ± 0.054 | 0.0516 ± 0.0097 |
| UGGCCCUACAGCUUGCAUAGUAUUUAGUUA | 1.39 ± 0.11 | 0.0833 ± 0.015 |
| UCCUCCUACGCUUGCAUAGUAUUUAGUUA | 1.24 ± 0.045 | 0.0478 ± 0.0094 |
| AGGACAUACAGCUUGCAUAGUAUUUAGUUA | 1.32 ± 0.055 | 0.0818 ± 0.012 |
| UGACCUACAGCUUGCAUAGUAUUUAGUUA | 1.57 ± 0.061 | 0.0842 ± 0.016 |

Source: the supplement of paper PMC10338343
